For 18 compounds, Potency results are on record in PubChem BioAssay (NCATS).

Results filed as inconclusive are left out. Where a call stands in place of a potency, no number is given. Activity calls are given as the source filed them. The call rests on the fitted dose curve; tested in HEK293 reporter line.

This assay can be described thus: qHTS for Inhibitors of the Functional Ribonucleoprotein Complex (vRNP) of Lassa (LASV) Arenavirus: LASV Primary Screen - GLuc reporter signal (AID 1347082). Further: nearly all actives have a fitted effect of over 60% in size. The following applies: LASV minigenome vRNP, Gaussia luciferase reporter; series mostly up to 57.5 µM. Background: In qHTS, concentration-response curves come from the screen itself.
Take `O=C(OC1C[C@H]2CC[C@@H](C1)[N+]21CCCC1)C(O)(c1ccccc1)c1ccccc1` (stereo partly drawn): the Potency entry is “inactive”. Take `COc1ccc([C@@H]2Sc3ccccc3N(CCN(C)C)C(=O)[C@@H]2OC(C)=O)cc1`: the Potency result is “inactive”.

Turning to `COc1cc2nc(N(C)CCCNC(=O)C3CCCO3)nc(N)c2cc1OC` (stereo not drawn), the Potency entry was “inactive”. Turning to `CCC1(c2ccccc2)C(=O)NCNC1=O`, the Potency entry is “inactive”. In the case of `CC[C@@H](CO)NCCN[C@@H](CC)CO`, the Potency result is “inactive”.

For `CCCCN1C[C@H](O)[C@@H](O)[C@H](O)[C@H]1CO`, the Potency result was “inactive”. With `CN(Cc1cnc2nc(N)nc(N)c2n1)c1ccc(C(=O)N[C@@H](CCC(=O)O)C(=O)O)cc1`, the Potency result was “inactive”. As for `CCOC(=O)c1ncn2c1CN(C)C(=O)c1cc(F)ccc1-2`, the Potency entry was “inactive”. For the compound `Cc1ccc(-n2nc(C(C)(C)C)cc2NC(=O)Nc2ccc(OCCN3CCOCC3)c3ccccc23)cc1`, the Potency entry was “inactive”. For `O=C(O)C1(C(=O)O)CCC1.[NH2-].[NH2-].[Pt+2]`, the Potency result is “inactive”.

For `CN(C)CCC=C1c2ccccc2CCc2ccccc21`, the Potency result is “inactive”. Regarding `O=C(O)c1ccc(-n2nc(-c3ccccc3O)nc2-c2ccccc2O)cc1`, the Potency entry is “inactive”.

Turning to `CC(C)Nc1cccnc1N1CCN(C(=O)c2cc3cc(NS(C)(=O)=O)ccc3[nH]2)CC1`, the Potency result was “inactive”.

In the case of `C[C@](N)(Cc1ccc(O)c(O)c1)C(=O)O`, the Potency entry is “inactive”.

As for `O=C(CCCCCCC(=O)Nc1ccccc1)NO`, the Potency result was “inactive”. On to `CC(=O)O[C@]1(C(C)=O)CC[C@H]2[C@@H]3C=C(C)C4=CC(=O)CC[C@]4(C)[C@H]3CC[C@@]21C`, for which the Potency entry is “inactive”. As for `O[C@@H]1CO[C@H]2[C@@H]1OC[C@@H]2O`, the Potency entry is “inactive”. In the case of `CN(C)/N=N/c1nc[nH]c1C(N)=O`, the Potency result was “inactive”.
